Results filed as inconclusive are left out. Active and inactive are the calls of the source. Calls come from the whole dose curve; as a rule, active = well fitted curve in the direction sought with a large enough effect; inconclusive = small, poorly fitted or top-dose-only effect, or another doubt; inactive = no such curve, though single readings can be large; an effect the other way counts as inactive or inconclusive.
How the values were obtained:
[1] = Quantitative High-Throughput drug screen in 47 multiple myeloma cell lines against the NCATS MIPE library collection: KMS12PE_JCRB cell viability assay (AID 1918972); note: nearly all actives have a fitted effect of over 30% in size
Summary of the method: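 CellTiter-Glo ATP luminescence gave viability after 48 h compound treatment at 37C of 500 multiple myeloma cells per well. Normalisation used DMSO-only wells as 100% and media-only wells as 0% viability; primary qHTS of approved and investigational drugs.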

[2] = Quantitative High-Throughput drug screen in 47 multiple myeloma cell lines against the NCATS MIPE library collection: KMS20_JCRB cell viability assay (AID 1918973); note: nearly all actives have a fitted effect of over 45% in size
Summary of the method: (§1)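 Viability readout: CellTiter-Glo luminescence following 5 min room-temperature incubation with reagent. Prior exposure: 48 h, 37C, humidified 5% CO2, 500 cells per well.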

[3] = Quantitative High-Throughput drug screen in 47 multiple myeloma cell lines against the NCATS MIPE library collection: KMS26_JCRB cell viability assay (AID 1918975); note: nearly all actives have a fitted effect of over 45% in size
Summary of the method: as §1

[4] = Quantitative High-Throughput drug screen in 47 multiple myeloma cell lines against the NCATS MIPE library collection: MMM1_PLB cell viability assay (AID 1918976); note: nearly all actives have a fitted effect of over 35% in size
Summary of the method: (§2)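 ATP-based CellTiter-Glo luminescence after 48 h drug exposure (37 °C, 5% CO2) of 500 myeloma cells per well. DMSO-only wells set 100% viability, media-only wells 0%; MIPE 4.0 library added by pin tool.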

[5] = Quantitative High-Throughput drug screen in 47 multiple myeloma cell lines against the NCATS MIPE library collection: MOLP8_DSMZ cell viability assay (AID 1918977); note: nearly all actives have a fitted effect of over 45% in size
Summary of the method: as §2

[6] = Quantitative High-Throughput drug screen in 47 multiple myeloma cell lines against the NCATS MIPE library collection: NCIH929_DSMZ cell viability assay (AID 1918978); note: nearly all actives have a fitted effect of over 35% in size
Summary of the method: as §2

[7] = Quantitative High-Throughput drug screen in 47 multiple myeloma cell lines against the NCATS MIPE library collection: OCIMY1_PLB cell viability assay (AID 1918979); note: nearly all actives have a fitted effect of over 35% in size
Summary of the method: as §2

[8] = Quantitative High-Throughput drug screen in 47 multiple myeloma cell lines against the NCATS MIPE library collection: MM1S_ATCC cell viability assay (AID 1918980); note: nearly all actives have a fitted effect of over 45% in size
Summary of the method: as §2

[9] = Quantitative High-Throughput drug screen in 47 multiple myeloma cell lines against the NCATS MIPE library collection: MM1R_ATCC cell viability assay (AID 1918981); note: nearly all actives have a fitted effect of over 35% in size
Summary of the method: as §2

[10] = Quantitative High-Throughput drug screen in 47 multiple myeloma cell lines against the NCATS MIPE library collection: KMS21BM_JCRB cell viability assay (AID 1918974); details: ATP luminescence, 48 h; viability: at 45.8 µM (top of the series)
Summary of the method: as §1

Measured: Potency
Potency is the fitted concentration of half-maximal effect.

Cc1[nH]nc2ccc(-c3cncc(OC[C@@H](N)Cc4c[nH]c5ccccc45)c3)cc12
active: [2] 1.18 µM | [3] 1.18 µM | [4] 1.18 µM | [5] 264 nM | [6] 1050 nM | [7] 1.87 µM | [8] 833 nM | [9] 1.48 µM
inactive: [1]

CN1CCN(c2ccc([N+](=O)[O-])c3no[n+]([O-])c23)CC1
active: [1] 16.6 µM | [2] 8.33 µM | [10] 8.33 µM | [4] 20.9 µM | [6] 11800 nM | [7] 26.4 µM | [8] 23500 nM | [9] 20.9 µM

C[C@]12COC(=O)C[C@@H]1CC[C@@H]1[C@H]2CC[C@@]2(C)[C@H]1CC[C@]2(C)O
inactive: [1] | [2] | [3] | [6] | [7] | [8]

CSCC[C@@H](NC(=O)[C@@H](Cc1ccccc1)NC(=O)CNC(=O)CNC(=O)[C@@H](N)Cc1ccc(O)cc1)C(=O)O
inactive: [1] | [2] | [3] | [6] | [7] | [8]

O=[N+]([O-])c1ncc[nH]1
active: [4] 3.32 µM
not listed: [5] | [7]
inactive: all other assays above

O=c1[nH]c2ccccc2n1C1CCN(Cc2ccc(-c3[nH]c4cc5ncnc5cc4nc3-c3ccccc3)cc2)CC1
active: [1] 10.5 µM | [2] 2.35 µM | [10] 16.6 µM | [3] 23.5 µM | [4] 14.8 µM | [6] 662 nM | [7] 18.7 µM | [8] 18700 nM | [9] 16.6 µM

C#CC1(O)CCC2C3CCC4=CC(=O)CCC4(C)C3CCC21C (stereo not given)
active: [4] 9.35 µM
not listed: [3] | [5] | [10]
inactive: all other assays above

C[C@@H]1CC[C@@]2(OC1)O[C@H]1C[C@H]3[C@@H]4CC=C5C[C@@H](O[C@@H]6O[C@H](CO)[C@@H](O[C@@H]7O[C@@H](C)[C@H](O)[C@@H](O)[C@@H]7O)[C@H](O)[C@@H]6O[C@@H]6O[C@@H](C)[C@H](O)[C@@H](O)[C@@H]6O)CC[C@]5(C)[C@@H]4CC[C@]3(C)[C@@H]1[C@H]2C
active: [1] 1.32 µM | [2] 4.18 µM | [10] 1.48 µM | [3] 2.35 µM | [4] 2.35 µM | [5] 1870 nM | [6] 4180 nM | [7] 1.66 µM

C[C@@]12OC(=O)[C@]1([C@@H](O)[C@@H]1C=CCCC1)NC(=O)[C@H]2CCCl
active: [1] 0.0187 µM | [2] 0.0296 µM | [3] 0.0105 µM | [4] 0.132 µM | [5] 5.3 nM | [6] 1 nM | [8] 5.3 nM

COc1cc([C@@H]2c3cc4c(cc3[C@@H](O)C3COC(=O)C32)OCO4)cc(OC)c1O (stereo not given in full)
active: [1] 0.0372 µM | [2] 0.0662 µM | [3] 0.105 µM | [4] 0.0935 µM | [5] 418 nM | [6] 132 nM | [7] 0.0418 µM | [8] 187 nM

CN1[C@H]2CC(O)C[C@H]1[C@H]1O[C@H]12 (stereo not given in full)
active: [2] 11.8 µM | [3] 16.6 µM | [4] 20.9 µM | [5] 13200 nM | [6] 2640 nM | [8] 18700 nM | [9] 16.6 µM
inactive: [1]

CCc1c(C(=O)C(N)=O)c2c(OCC(=O)O)cccc2n1Cc1ccccc1
not listed: [4] | [5] | [10]
inactive: all other assays above

CC(C)(O)C=CC(=O)[C@](C)(O)[C@H]1[C@H](O)C[C@]2(C)[C@@H]3CC=C4[C@@H](C=C(O)C(=O)C4(C)C)[C@]3(C)C(=O)C[C@@]12C
active: [1] 0.0418 µM | [2] 0.0187 µM | [10] 0.0148 µM | [3] 0.0372 µM | [4] 1.32 µM | [5] 46.9 nM | [6] 46.9 nM | [7] 0.105 µM | [8] 41.8 nM

O=c1[nH]c2ccc(Cl)cc2c(N[C@@H]2CN3CCC2CC3)c1-c1nc2ccccc2[nH]1
active: [1] 0.0833 µM | [2] 0.166 µM | [10] 0.0264 µM | [3] 2.64 µM | [4] 6.62 µM | [5] 743 nM | [6] 148 nM | [7] 4.69 µM | [8] 74.3 nM

CC(C)N(CCNC(=O)CN1CCCC1=O)C(C)C
inactive: [1] | [2] | [5] | [6] | [7]

COc1cc2cc(c1Cl)N(C)C(=O)C[C@H](OC(=O)C(C)C)[C@]1(C)O[C@H]1[C@H](C)[C@@H]1C[C@@](O)(NC(=O)O1)[C@H](OC)C=CC=C(C)C2
not listed: [7] | [10]
inactive: all other assays above

CC1=C(O)C(=O)C=C2C1=CC=C1[C@@]2(C)CC[C@@]2(C)[C@@H]3C[C@](C)(C(=O)O)CC[C@]3(C)CC[C@]12C
active: [1] 1.05 µM | [2] 0.935 µM | [3] 0.418 µM | [4] 1.18 µM | [5] 418 nM | [6] 372 nM | [7] 0.833 µM | [8] 662 nM

Source: PubChem BioAssay (NCATS)
